# Values joined by “and” are separate entries in the source; they are usually repeats but may differ in a detail not shown here. Equal entries are not always repeated. Where a structure was tested more than once in an assay, its records may differ in their call. Active and inactive are the calls of the source. The calls were made as follows: active = hit-call score of the fitted dose curve at least 0.9, where 1 is the maximum; inactive = score below 0.9.
# Tests used:
# [1] = read-out: Macrophage colony-stimulating factor (MCSF), CSF1 (gene 1435); test: BSK_IMphg_MCSF: BioMAP Diversity Plus: IMphg Assay for Macrophage colony-stimulating factor (MCSF) Biomarker Activity (AID 2284293); conditions: primary human endothelial cells with macrophages
# Method in brief: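 Co-culture of human venular endothelial cells and macrophages, 24 hours of chemical exposure. M-CSF quantified by ELISA, with parallel SRB total-protein staining for cytotoxicity; activity fitted relative to DMSO.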
# [2] = read-out: Interleukin-10 (IL10), IL10 (gene 3586); test: BSK_IMphg_IL10: BioMAP Diversity Plus: IMphg Assay for Interleukin-10 (IL10) Biomarker Activity (AID 2284294); conditions: primary human endothelial cells with macrophages
# Method in brief: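 Human venular endothelial cells cocultured with macrophages, dosed 24 h; IL-10 measured by ELISA, activity relative to DMSO. Cytotoxicity assessed in parallel cultures by sulforhodamine B total-protein staining.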
# [3] = BSK_IMphg_SRB.Mphg: Macrophage Viability Assessment in the BioMAP Diversity Plus: IMphg Assay (AID 2284295); conditions: primary human endothelial cells with macrophages
# Method in brief: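 Venular endothelial cells co-cultured with macrophages, read 24 h after dosing. Total protein measured by 0.1% SRB staining after 10% TCA fixation, absorbance at 560 nm. Fitted in positive direction against DMSO baseline.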
# [4] = read-out: Thrombomodulin, THBD (gene 7056); test: BSK_LPS_Thrombomodulin: BioMAP Diversity Plus: LPS Assay for Thrombomodulin Biomarker Activity (AID 2284296); conditions: primary human HUVEC with PBMC
# Method in brief: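 Human umbilical vein endothelial cells co-cultured with PBMC and stimulated with LPS; cell-surface thrombomodulin measured by ELISA 24 hours after compound. Gain or loss versus DMSO; cytotoxicity checked by SRB staining in parallel cultures.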
smiles,measurement,setting,value
FC(F)(F)C(F)(F)C(F)(F)C(F)(F)CCI,outcome,[1],inactive
same,outcome,[2],inactive
same,outcome,[3],inactive
O=C(O)C(F)(OC(F)(F)C(F)(OC(F)(F)C(F)(F)C(F)(F)F)C(F)(F)F)C(F)(F)F (stereo unspecified),outcome,[1],inactive
same,outcome,[2],inactive
same,outcome,[3],inactive
OCCCC(F)(F)C(F)(F)C(F)(F)C(F)(F)C(F)(F)C(F)(F)C(F)(F)F,AC50,[1],45.8 µM (active)
same,outcome,[1],inactive
same,AC50,[2],54.9 µM (active)
same,outcome,[2],inactive
same,AC50,[3],46.3 µM (active)
same,outcome,[3],inactive
N=C(N)C(F)(F)C(F)(F)C(F)(F)C(F)(F)C(F)(F)C(F)(F)C(F)(F)F,outcome,[1],inactive
same,outcome,[2],inactive
same,outcome,[3],inactive
CCO[Si](CCC(F)(F)C(F)(F)C(F)(F)C(F)(F)C(F)(F)C(F)(F)F)(OCC)OCC,outcome,[1],inactive
same,outcome,[2],inactive
same,outcome,[3],inactive
FC(F)(F)C(F)(F)C(F)(F)N(C(F)(F)C(F)(F)C(F)(F)F)C(F)(F)C(F)(F)C(F)(F)F,outcome,[1],inactive
same,outcome,[2],inactive
same,outcome,[3],inactive
O=C(CC(=O)C(F)(F)C(F)(F)F)C(F)(F)F,outcome,[1],inactive
same,outcome,[2],inactive
same,outcome,[3],inactive
OCC(F)(F)C(F)(F)C(F)(F)F,outcome,[1],inactive
same,outcome,[2],inactive
same,outcome,[3],inactive
O=C(O)C(F)(F)C(F)(F)C(F)F,outcome,[1],inactive
same,outcome,[2],inactive
same,outcome,[3],inactive
O=C(Cl)C(F)(F)C(F)(F)C(F)(F)C(F)(F)C(F)(F)C(F)(F)C(F)(F)C(F)(F)F,outcome,[1],inactive
same,AC50,[2],51.8 µM (active) and 44.2 µM (active)
same,outcome,[2],inactive
same,outcome,[3],inactive
same,AC50,[4],40.9 µM (active) and 21.5 µM (active)
same,outcome,[4],inactive
O=C(O)C(F)(F)C(F)(F)C(F)(F)C(F)(F)F,outcome,[1],inactive
same,outcome,[2],inactive
same,outcome,[3],inactive
C=CC(F)(F)C(F)(F)C(F)(F)C(F)(F)C(F)(F)C(F)(F)C(F)(F)C(F)(F)C=C,outcome,[1],inactive
same,outcome,[2],inactive
same,outcome,[3],inactive
FC(F)(I)C(F)(F)C(F)(F)C(F)(F)I,AC50,[1],30 µM (active) and 19.6 µM (active)
same,outcome,[1],inactive
same,AC50,[2],30 µM (active)
same,outcome,[2],inactive
same,AC50,[3],47.8 µM (active) and 45.9 µM (active)
same,outcome,[3],inactive
C=C(C)C(=O)OCC(F)(F)C(F)(F)C(F)(F)C(F)(F)C(F)(F)C(F)(F)C(F)(F)F,outcome,[1],inactive
same,AC50,[2],3.33 µM (active)
same,outcome,[2],inactive
same,AC50,[3],0.0248 µM (active)
same,outcome,[3],inactive
O=C(O)C(F)(F)C(F)(F)F,outcome,[1],inactive
same,outcome,[2],inactive
same,outcome,[3],inactive
O=C(O)C(F)(F)C(F)(F)C(F)(F)C(F)(F)C(F)(F)C(F)(F)C(F)(F)C(F)(F)C(F)(F)C(F)F,outcome,[1],inactive
same,AC50,[2],47.3 µM (active) and 45 µM (active)
same,AC50,[3],49 µM (active) and 22.5 µM (active)
FC(F)(F)C(F)(F)C(F)(F)CI,outcome,[1],inactive
same,outcome,[2],inactive
same,outcome,[3],inactive
FC(F)(F)C(F)(F)C(F)(F)C(F)(F)C(F)(F)C(F)(F)CCS,outcome,[1],inactive
same,AC50,[2],2.49 µM (active)
same,outcome,[2],inactive
same,AC50,[3],2.57 µM (active)
same,outcome,[3],inactive
FC(F)(F)C(F)(F)C(F)(F)C(F)(F)C(F)(F)C(F)(F)C(F)(F)C(F)(F)F,outcome,[1],inactive
same,outcome,[2],inactive
same,outcome,[3],inactive
O=S(=O)(OCCOC(F)(F)F)C(F)(F)F,outcome,[1],inactive
same,outcome,[2],inactive
same,outcome,[3],inactive
O=S(=O)(O)C(F)(F)C(F)(F)C(F)(F)C(F)(F)C(F)(F)C(F)(F)C(F)(F)F,outcome,[1],inactive
same,AC50,[2],13.3 µM (active)
same,outcome,[2],inactive
same,outcome,[3],inactive
same,outcome,[4],inactive
COC(=O)CCC(F)(F)C(F)(F)C(F)(F)C(F)(F)F,outcome,[1],inactive
same,AC50,[2],7.74 µM (active)
same,outcome,[2],inactive
same,outcome,[3],inactive
FC(F)(F)C(F)(F)C(F)(F)C(F)(F)C(F)(F)C(F)(F)C(F)(F)I,outcome,[1],inactive
same,outcome,[2],inactive
same,outcome,[3],inactive
O=C(O)C(F)(F)C(F)(F)C(F)(F)C(F)(F)C(F)(F)C(F)(F)C(F)(F)C(F)(F)C(F)(F)C(F)(F)C(F)(F)C(F)(F)C(F)(F)F,outcome,[1],inactive
same,outcome,[2],inactive
same,outcome,[3],inactive
FC(F)(F)C(F)(F)CNCC(F)(F)C(F)(F)F,outcome,[1],inactive
same,outcome,[2],inactive
same,outcome,[3],inactive
FC(F)(F)C(F)(F)C(F)(F)C(F)(F)C(F)(F)C(F)(F)CC1CO1 (stereo unspecified),outcome,[1],inactive
same,outcome,[2],inactive
same,outcome,[3],inactive
FC(F)(F)C(F)(F)C(F)(F)C(F)(F)C(F)(F)CCI,outcome,[1],inactive
same,outcome,[2],inactive
same,outcome,[3],inactive
O=P(O)(O)OCCC(F)(F)C(F)(F)C(F)(F)C(F)(F)C(F)(F)C(F)(F)F,outcome,[1],inactive
same,outcome,[2],inactive
same,outcome,[3],inactive
same,outcome,[4],inactive

# Source: PubChem BioAssay (EPA / NIEHS)
